Hits are enriched below; roughly 0.9% of the tested compounds scored in any of these assays.
SRC3 TRFRET art: TR-FRET detection interference compounds, artefact control for PPARgamma SRC-3 recruitment agonists, biochemical, TR-FRET ratio | TR-FRET ratio at 8 µM | AID 1048, 2008 | actives 0.39% (n = 99,000) | TR-FRET artefact counter-screen, PPARgamma/SRC-3 format; stronger effect = higher value
PPARg SRC-2 ag: agonists of PPARg-SRC-2 recruitment, primary screen, biochemical, HTS; Peroxisome proliferator-activated receptor gamma (Homo sapiens), P37231; PPARgamma LBD-SRC-2 recruitment; activation, % at 8 µM; actives 0.34% (n = 200,000); AID 1032, 2008; in the data active = activation above about 22%;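 also: 0% = vehicle and 100% = reference agonist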
Target sequence (P37231 whole entry, looked up, the tested form may be a part): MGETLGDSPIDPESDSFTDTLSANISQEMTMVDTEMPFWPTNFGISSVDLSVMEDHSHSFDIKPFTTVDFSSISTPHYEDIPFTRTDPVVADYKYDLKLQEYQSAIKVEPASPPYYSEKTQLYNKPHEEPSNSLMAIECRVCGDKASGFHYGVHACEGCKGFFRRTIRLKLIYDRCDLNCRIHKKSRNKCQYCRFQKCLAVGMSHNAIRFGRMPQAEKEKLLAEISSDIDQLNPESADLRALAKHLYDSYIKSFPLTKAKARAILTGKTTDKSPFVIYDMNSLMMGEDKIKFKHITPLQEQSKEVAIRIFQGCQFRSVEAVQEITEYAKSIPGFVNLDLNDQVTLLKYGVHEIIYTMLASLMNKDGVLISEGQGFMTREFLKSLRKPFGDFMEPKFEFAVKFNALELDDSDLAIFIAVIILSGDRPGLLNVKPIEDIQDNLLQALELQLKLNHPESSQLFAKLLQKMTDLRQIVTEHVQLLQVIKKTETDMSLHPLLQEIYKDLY
SRC2 TRFRET art: TR-FRET signal artefacts, primary screen, artefact control for PPARgamma SRC-2 agonist project, biochemical; AID 1049, 2008; TR-FRET ratio at 8 µM; actives 0.4% (n = 200,000); TR-FRET artefact counter-screen; stronger effect = higher value
PPARg SRC3 recr: PPARgamma agonists recruiting SRC-3 coactivator, primary screen, biochemical; biochemical PPARgamma/SRC-3 coactivator recruitment assay; activation, % at 8 µM; actives 0.26% (n = 200,000); Peroxisome proliferator-activated receptor gamma (Homo sapiens), P37231; in the data active = activation above about 23%;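 also: 0% = DMSO and 100% = reference agonist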
PPARg SRC-1 ag: PPARgamma agonists recruiting SRC-1 coactivator, primary screen, biochemical; AID 631, 2007; actives 0.41% (n = 200,000); PPARgamma-SRC-1 coactivator recruitment biochemical assay; activation, % at 8 µM; Peroxisome proliferator-activated receptor gamma (Homo sapiens), P37231; in the data active = activation above about 19%;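 also: 0% = DMSO and 100% = reference agonist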
SRC1 TRFRET art: TR-FRET detection interference compounds, primary screen, artefact control for PPARgamma SRC-1 recruitment agonists, biochemical, TR-FRET emission ratio. TR-FRET detection artefact counter-screen; stronger effect = higher value. TR-FRET ratio at 8 µM. actives 0.34% (n = 99,000); in the data active = TR-FRET ratio above about 2300
* hit, by the source's call; . = no result shown. Rule as the data show it, unless noted: active = TR-FRET ratio above about 2000; inactive = the rest.

SMILES	SRC3 TRFRET art	PPARg SRC-2 ag	SRC2 TRFRET art	PPARg SRC3 recr	PPARg SRC-1 ag	SRC1 TRFRET art
CCOc1ccc(NC(=O)CSc2nnc(COc3c(C)cccc3C)o2)cc1	.	3	1486	5	-1	.
O=C(Nc1cccc2ccccc12)c1cn(-c2ccccc2)nc1-c1cccs1	.	7	2231*	6	-1	.
COCc1c(C(=O)OC)nnn1-c1ccccc1	.	-4	1401	12	94*	.
COc1ccc(C(=O)NCC(=O)N=Nc2c(O)n(Cc3ccccc3)c3ccccc23)cc1OC	1814	34*	2099*	6	1	2056
CC(=O)c1c(C)[nH]c(C(=O)CSc2nnc(-c3ccco3)o2)c1C	1786	10	1762	4	10	1872
CCOc1cccc(C(=O)Nc2nc(-c3ccc(S(=O)(=O)N4CCOCC4)cc3)cs2)c1	.	18	2173*	19	14	.
CC(=O)c1ccc(NC(=O)COC(=O)c2ccccc2N=Nc2ccc(N(C)C)cc2)cc1	1886	9	1674	4	9	2419*
Cc1ccc(C2C(C#N)=C(N)SC(N)=C2C#N)o1	.	23*	2112*	24	19*	.
COc1cc(C)c(C(C)C)cc1S(=O)(=O)NCCCn1ccnc1	.	-9	1648	1	1	.
Clc1ccc(-c2ccc(C=Nc3ccc(N4CCOCC4)cc3)o2)cc1	1639	7	1771	6	6	1899
O=C(CSc1ncnc2c1nnn2-c1ccc(F)cc1)NCc1ccco1	.	23*	1638	-4	3	.
CC1CCCC(NC(=O)COC(=O)c2sc3ccccc3c2Cl)C1C (stereo unspecified)	1494	5	1574	1	3	1971
CCOC(=O)C1=C(C)OC(N)=C(C#N)C1c1cc2ccccc2nc1N1CCCCC1 (stereo unspecified)	.	15	1713	26*	15	.
CC(C)COC(=O)C(C)Nc1n[nH]c(=S)[nH]c1=O (stereo unspecified)	1932	10	1786	5	8	2031
COC(=O)C(Cc1ccccc1)NC(=O)c1cc(S(=O)(=O)N(C)C)ccc1Cl (stereo unspecified)	1525	1	1496	3	-5	1813
CC1(C(=O)NCC2CCCO2)Oc2cccnc2NC1=O (stereo unspecified)	1647	3	1475	-4	0	1661
NNC(=O)c1cnn(-c2ccccc2)c1-n1cccc1	1641	30*	2005*	3	-8	1758
COc1cc(/C=N/Nc2nc3ccccc3[nH]2)ccc1O	1195	9	1560	14	7	2030
CC(C)CC(NC(=O)C(NC(=O)C1OC2OC(C)(C)OC2C2OC(C)(C)OC12)C(C)C)C(=O)O (stereo unspecified)	1591	-11	1560	2	10	2017
Cc1ccnc(NC(=O)CCC(=O)N(CC(=O)NC2CCCCC2)Cc2cccs2)c1	1542	-1	1379	-3	-8	1594
COc1ccc(C2CC(=O)c3c([nH]c(C(=O)OC(C)C)c3C)C2)cc1OC (stereo unspecified)	3447*	-3	1553	32*	-2	1581
CCN(CC)S(=O)(=O)c1ccc(Cl)c(NC(=O)COC(=O)/C=C/c2ccc(O)c(OC)c2)c1	1543	3	1680	1	3	1683
CCOC(=O)c1c(NC(=O)CSc2nc3ccccc3s2)sc(C(C)=O)c1C	.	3	2122*	0	-2	.
CCCCSc1nc(C)nc2c1c(=O)n(C)c(=O)n2C	.	10	1678	-1	2	.
COc1ccc(OC)c(NC(=O)CSc2nc(C)cs2)c1	.	-2	1685	5	7	.
SMILES	SRC3 TRFRET art	PPARg SRC-2 ag	SRC2 TRFRET art	PPARg SRC3 recr	PPARg SRC-1 ag	SRC1 TRFRET art
CCN1C(=O)N(C)C(N(O)C(=O)NC)C1(C)C (stereo unspecified)	.	-1	1586	9	11	.
COc1ccc(N2CSC3=C(C#N)C(c4cccs4)CC(=O)N3C2)cc1 (stereo unspecified)	.	29*	2277*	39*	30*	.
CN1/C(=C\C(=O)CSc2nnc(NCc3ccccc3)s2)C(C)(C)c2ccccc21	2062*	-3	1667	2	12	1935
CSc1cccc(NC(=S)N(CCCN2CCC(C)CC2)Cc2cccs2)c1	1734	3	1497	0	0	1912
OCCN=C1CCCc2c1[nH]c1ccc(Br)cc21	.	14	1789	12	19*	.
COc1ccc(NC(=O)c2oc3cc(C)c(C)cc3c2C)c(OC)c1	.	-9	1355	3	-6	.
O=C(NCc1ccc2c(c1)OCO2)Nc1ccc2nsnc2c1	1791	67*	2378*	13	12	2198
COc1ccc([N+](=O)[O-])cc1NC(=O)c1ccc(C)o1	1904	-1	1697	5	3	1912
O=C(COc1cccc(Cl)c1)Nc1nc(-c2ccc(S(=O)(=O)N3CCOCC3)cc2)cs1	.	11	2278*	21	11	.
Oc1ccc(C2Nc3cccc4cccc(c34)N2)c(O)c1	.	19	1494	31*	30*	.
CCc1nc(SCC(=O)NCCc2ccccc2)c2oc3ccccc3c2n1	.	13	2202*	3	-4	.
CCn1cc(/C=C/C(=O)Nc2ccn(Cc3c(F)c(F)c(F)c(F)c3F)n2)cn1	1426	28*	1606	9	5	1932
N#C/C(=C1/C(=O)Nc2ccc(Br)cc21)c1ccccn1	1571	4	1637	3	3	2045
CCCCNC(=O)c1ccc2c(SCC(=O)O)c3c(nc2c1)CCCC3	1511	-4	1528	0	-4	1557
O=Cc1sc(N2CCOCC2)nc1-c1ccccc1	2197*	4	1731	14	2	2073
CCC(C)NC(=O)Cc1c(OC)ccc2cc(Br)ccc12 (stereo unspecified)	1936	14	2014*	8	19	2168
CCOC(=O)c1sc(=NC(=O)c2ccccc2)n(C)c1C	2902*	8	2392*	6	3	2795*
COc1ccc(Br)cc1C(=O)N/N=C/c1ccc([N+](=O)[O-])cc1	1795	5	1717	0	30*	2467*
Cc1cc2nc(-c3ccc(SCC(=O)N4CCc5ccccc54)nc3)[nH]c2cc1C	.	-1	2115*	8	0	.
